Source: PubChem BioAssay
In the library only some 27% were active in any assay of this set; here they are far more common.
CYP2C19 inhib: inhibitors of human CYP2C19; inhibition, % at 5 µM; AID 778; P33261; hit rate 21% among 96,000; CYP2C19 Supersomes, luciferin-H EGE luminescence, 30 min;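 active means CYP2C19 inhibition above a set limit at 5 µM in the primary screen, cut at about 50% in these data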;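 further: plate controls were negative control wells for no effect and 2.5 mM tranylcypromine positive control for full effect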
Cav32 inh: inhibitors of human Cav3.2 T-type calcium channel; O95180; Cav3.2-expressing cells, Fluo-4 calcium fluorescence FDSS; hits give low values; B-score at 10 µM; hit rate 4% among 100,000; AID 449739;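 active means single-dose well whose peak fluorescence ratio is a statistical outlier from its plate by either plate-standardised score or position-corrected B-score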
CYP2C19 activ: cytochrome P450 2C19 (human) activation. P33261. activation factor at 5 µM. 96,000 tested, under 10 active. AID 1025. recombinant CYP2C19, luciferin-H EGE luminescence; hits give high values; 0 = fully inhibited enzyme, 1 = untreated enzyme;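 active means activation factor of at least 2 at 5 µM in the primary screen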;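 further: 0 = wells with 2.5 mM tranylcypromine and 1 = vehicle-only wells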
CYP2C9 activ: increases human cytochrome P450 2C9 activity; P11712; recombinant CYP2C9, luciferin-H conversion, luminescence; hits give high values; factor 1 = untreated enzyme, 0 = blocked; activation factor at 5 µM; hit rate 1.4% among 96,000; AID 1024;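 active means activation factor of 2 or more for CYP2C9 at a 5 µM dose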;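 further: 0 = sulfaphenazole-blocked wells and 1 = vehicle-only wells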
CYP2C9 inhib: inhibitors of human CYP2C9. hit rate 20% among 96,000. P11712. CYP2C9 Supersomes, luciferin-H conversion, luminescence. inhibition, % at 5 µM;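 active means blocking of liver enzyme CYP2C9 beyond about 50% at 5 µM, limit read from the data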
* hit, by the source's call; x = not tested or not shown.

SMILES	CYP2C19 inhib	Cav32 inh	CYP2C19 activ	CYP2C9 activ	CYP2C9 inhib
CN(C)P(=O)(C(Cl)=C(N1CCCCC1)N1CCCCC1)N(C)C	69*	-0.54	0.3	0.8	16
CS(=O)(=O)c1ccc(C2=C(c3ccccc3)C(=O)OC2)cc1	x	0.43	x	x	x
COc1ccccc1N1CCN(Cc2ccc(Cl)cc2Cl)CC1	56*	-0.09	0.4	0.8	23
COc1ccc(C2=NCc3nnc(C)n3-c3ccc(Cl)cc32)cc1Cl	x	0.41	x	x	x
CN(C)c1cc(N)c2c(n1)CCC2 (tested in a mixture with another compound)	-3	0.59	1	1	0
COCCNC(=O)c1c(N)n(Cc2ccco2)c2nc3ccccc3nc12	10	-1.6	0.9	0.7	27
COc1ccccc1N1CCN(Cc2ccccc2Cl)CC1	44	-1.1	0.6	0.8	16
CCCCN1C(=O)NC(=O)C2(Cc3ccccc3N3CCOCC32)C1=O (centres undefined)	70*	-2.9	0.3	0.3	67*
CC(C)(C)OC(=O)c1c(N)n(Cc2ccco2)c2nc3ccccc3nc12	52*	-5.3*	0.5	0.2	84*
Cc1cccc(-c2nc3ccccc3c(=O)n2-n2cccc2)c1	45	-1.9	0.5	0.5	48
CN1C(=O)C(=Cc2ccc(N3CCCCC3)o2)C(=O)N(C)C1=S	39	-6.7*	0.6	0.8	18
O=P(O)(O)COc1ccccc1O	1	0.0056	1	1	3
Clc1cccc(C2NCCc3[nH]cnc32)c1 (centres undefined)	-2	x	1	1	0
c1cncc(C2CC(c3cccs3)n3ncnc3N2)c1 (centres undefined)	12	-1.1	0.9	1	-2
CSc1ccc(C(=O)C(C)(C)N2CCOCC2)cc1	92*	-2.4	0.1	0.8	23
CCN(CC)C(=O)c1ccc(NC(=O)Cn2nc(C)c3ccccc3c2=O)cc1	66*	0.15	0.3	0.8	19
COCCCn1c(N)c(C(=O)NCCC(C)C)c2nc3ccccc3nc21	5	-3.9	1	0.7	26
Cc1ccccc1C1=NCC(=O)N(CC(=O)NCc2ccco2)c2sc3c(c21)CCCC3	66*	-7.2*	0.3	0.2	84*
Clc1cccc(Cl)c1CN1CCN(c2ccccc2)CC1	95*	x	0	0.6	38
O=c1cccc2n1CC1CC2CN(Cc2cccc(Cl)c2Cl)C1 (centres undefined)	88*	-4.8	0.1	0.7	26
O=C(c1cc2ccccc2oc1=O)N1CCC2(CC1)OCCO2	19	0.34	0.8	1.1	-7
CN(C)P1(N(C)C)=Nc2c(c(N)nn2C)C(c2ccccc2)=N1	19	0.97	0.8	0.9	6
O=C(Cc1ccc(Br)cc1)N1CCN(Cc2ccccc2)CC1	84*	-0.55	0.2	0.1	87*
CC(=O)OC1N=C(c2ccccc2)c2cc(C)ccc2NC1=O (centres undefined)	2	-0.35	1	0.9	9
CCCCN1CCC(C#N)(Nc2ccccc2)CC1	71*	-0.1	0.3	0.8	21
SMILES	CYP2C19 inhib	Cav32 inh	CYP2C19 activ	CYP2C9 activ	CYP2C9 inhib
Cc1ccc(Cl)cc1-n1c(O)c(C=NCCCN2CCOCC2)c(=O)[nH]c1=O	6	1.4	0.9	1	-1
O=C(c1cc(-c2ccccc2)nc2ccccc12)N1CCC2(CC1)OCCO2	57*	-0.49	0.4	0.6	38
ClC1=CCC2CN(CCN3CCCCC3)CC2C1 (centres undefined)	13	0.15	0.9	1	-2
CCOP(=O)(C#CC(C)(C)C)C(O)(c1ccccc1)C(F)(F)F (centres undefined)	-24	-5.6*	1.2	1.3	-29
Brc1ccc(CN2CCNCC2)s1	11	-0.54	0.9	0.8	18
O=C(Nc1cccc(C(F)(F)F)c1)c1cccn(Cc2ccc3c(c2)OC(F)(F)O3)c1=O	20	x	0.8	0.4	65*
Cc1nc2c(c(C)nn2-c2ccccc2)c(C)c1CCC(=O)N1CCC2(CC1)OCCO2	16	1.1	0.8	0.9	5
Nc1ccc(N2CCN(Cc3ccccc3Cl)CC2)c(Cl)c1	97*	-1.1	0	0.1	86*
CN(C)c1ccc(NC(=O)CN2C(=O)CN=C(c3ccccc3)c3cc(Cl)ccc32)cc1	96*	-8.9*	0	0.3	65*
